# Test results: PubChem BioAssay AID1159506 (National Center for Advancing Translational Sciences (NCATS), 2015)
# In all, about 59,000 sequences were measured (the read-out: median about -0.00055, lowest 2% from about -2 on). This excerpt belongs to a sample that is enriched for the lowest values.
# Experiment: Identification of proteins required for the processing of the EWS-FLI1 nascent transcript;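 also: robust z of luciferase light less the median z of siRNAs with the same seed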
# Details: TC32 Ewing sarcoma NR0B1-luc vs CMV-luc (EWS-FLI1 target promoter against control promoter), 48 h; screened at 20 nM (by protocol)
# Procedure, shortened: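 Readout: OneGlo luminescence, 48 h post-transfection, TC32-NR0B1-luc vs TC32-CMV-luc in parallel. siRNA 20 nM final, RNAiMax lipid, 600 cells/well; z-score-MAD transformed, then seed-adjusted.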
row,Sequence,seed-corrected z-score
1,AGCUGGAUCAUUUCUACAG against PKDCC,-2.45
2,UUAGCUGCAAUUGCCUUCU against ZWINT,-2.63
3,UUCUUAUUGAGUUUCAGCC against MSN,0.564
4,AAUAGGAUAAAUGUUCCGG against SMURF2,0.293
5,UAUAGUCUGCGUAGAGUUC against BSCL2,0.905
6,AUAUUAAGCAGACAACUCC against DIRC2,0.227
7,UCCAAGGUCAGUGUGAUCC against ZDHHC23,0.574
8,UUCUUUUGACUCUUAGUCC against CLEC4C,-2.28
9,UGAUGUUUCGCAGGCACCG against CRHR1,0.0226
10,UAGGAUGGAACAUCAAUCU against WASH5P,-2.88
11,UAUUGUGCAAUUUGGUGGG against KLF13,0.422
12,UCCGCUUUAACCCUGCUUC against PRDM2,-0.723
13,UCUGUUGCUGCCUAAACUC against TMEM198B,0.298
14,UUGUUUUCACUUCCAAUGC against FCAMR,-0.0643
15,UAAUCCUGACUUUCAAUUG against PAGE3,-0.446
16,UAGUGUAAUUGGUCUAACC against POGZ,0.928
17,UGAAUAUCAACAGUCCCUC against ZNF731P,0.959
18,UUCUCUUCAACCCACUUGG against JAKMIP1,-2.7
19,AAUCUUAAAUUUUCCGAGC against RGS7,-0.282
20,UUCUUCAUCAGCUUAACCG against C1QTNF4,-0.00119
21,UCCAAAUUUGAGUACAUCC against SNIP1,0.505
22,UGACCUCCAACACUAGUGC against VPS8,0.213

row,Sequence,seed-corrected z-score
1,UUUGUUGACUGCUUGACUG against METAP1D,0.33
2,UUCAGUACCAGGCUGGGUG against COMT,0.499
3,UAUUUGCGAAGUCAUGAGG against COPB1,-3.25
4,UACUUUCAUAUGCAGGUCC against PCDH8,-1.4
5,UCCGGAACAUAUGUUGUCG against TNFRSF11B,-0.942
6,AUCUUGGUGAUUUCGCGGC against NDN,-2.11
7,UCUUCGUCAUCGUUCAUUC against ZC3H4,-2.37
8,UCGGCAAUAAUCUCGGCCU against HNRNPA0,0.556
9,AACCUGUAUGCAUCAACUG against BMS1P11,2.32
10,UCUCUGUAUGUGACUGUGA against SNRPD3,-2.85
11,AACAGUUUCUGCAUUCUUC against PARG,-0.336
12,UCCGUUUUUGAGAAACUUG against PNLDC1,-0.423
13,AAACGUUUGGAGCCUCUUG against NOXO1,-2.35
14,AACCUGAUAAUAACCAGAU against FAM96A,0.457
15,UUUGCAGGUAGAAUUAAGG against B3GALT5-AS1,-2.65
16,UCACUAUCAAGUCUGGUAC against CSMD3,0.55
17,AUCCAUGUCAGCGUGAGUC against PSD2,-0.273
18,UUGUUGUCCAUAAUUGUCC against RNF8,1.95
19,UCUAGGACAGCUCUUAUCC against EDEM3,0.599
20,AUAACUACAGCAUCAGAGG against WDR60,0.989
21,AAGGGAUAAGGGAUCAUCC against ST7,-0.0379
22,UUUCCUUCCAACUCUGCGC against ZNF835,-1.63

row,Sequence,seed-corrected z-score
1,UCCCAAUUCAGAUCUAUGG against FBXO42,0.112
2,UAACUGUUCACCGCGUCCA against LINC01530,-0.696
3,AUUGUAACCAGUCACGUAC against FLRT3,0.235
4,AACGGUAGAAGCUGCAUGC against NOP58,-1.46
5,UAAUCUAAUCCUUCUAAAG against PCDHGA7,1.3
6,UACGGGUGCAGUAGUGGUG against RGR,-0.158
7,AAAGGUAGAAAGAAGGACU against ZDHHC8P1,-0.722
8,UCUGCUGUCCUGUAAGUCG against AMACR,0.214
9,AUUCAUAUAGUUUUUCUCC against ZNF585B,0.297
10,UGCAGUAGAAUUUACACGC against RB1,-2.42
11,AUAAUACCAACUCAAAUGC against FRRS1L,1.1
12,UCAGAUUUCAGAUCUUUGA against ANXA11,0.136
13,AUAUUUCAUAUAGGCGAUG against PLA2G10,-0.215
14,UAGGAAACCAAGCACAUCU against SH3BGRL,1.88
15,UUUGGGAUCUAUCAAUUUG against HNRNPDL,0.695
16,UCCUAUAGCAGAAUAUUCC against PVRL3,-0.846
17,UAAGAACAUAGUACAGCUC against LDB1,-0.519
18,UCAGCUAACUCUGUCUCUG against SNX19P3,-0.302
19,AAAGGAGCAUAAAUUUAGU against LOC400867,2.06
20,CUUGUAGCUUCUCUACAUC against LOC441347,-0.389
21,UGGAAUAUGACUCUUUGCC against STRA8,-0.991
22,UUGCUGAACGCGAUGAUCU against PRDX2,0.201

row,Sequence,seed-corrected z-score
1,ACAGGUGCAUUGGACUUGG against KCTD15,-3.06
2,UGAGUUUCAGGUUCUCCGG against CAB39L,-2.64
3,UCCAUGUUGACUAAGAUUC against GRHL3,-0.595
4,AAAAGGAUUGCUGAAAUGG against LOC650293,0.542
5,UUUCUUCCUGUGCACGUCA against OXCT2,-0.277
6,UACAAUAAAAGAAGCAUCU against PIGY,0.157
7,UUCAAUGCAAGCAAGCUUG against OR4L1,0.45
8,AAACCUGCUAUAUCACUCC against ATAD1,0.174
9,UGACUGACAACUUCUGGAU against PAK6,-0.344
10,AUAGUUACAGAGGCAAGAG against MESTP3,1.98
11,UAGUUGGUUAAAUUGGACC against TEKT3,-0.0576
12,UCUACUAUCGGCUUAUAGC against 11-Sep,-0.114
13,UCAUGUACACUGCUAAUUC against SLC30A10,0.696
14,AAAGGGACACUGAUUCAGU against TRAM1,-2.59
15,UAUAAGUAAGCCUAGCUUG against C16orf54,0.684
16,UUAAGACAUAUCCUGGUGC against YY1AP1,-2.26
17,AGUUGUAGAAGAACGAAUC against PSMD2,-3.28
18,UUGGAAAGCAGUGUCUCUG against KRTAP8-1,-0.147
19,UACCCAAUAAAGGUCUACC against LMO2,0.642
